# Measured values: the supplement of paper PMC12282887
# ± gives the standard deviation of the averaged measurements.
# System: E. coli BW25113 marRABp lux reporter
# Assay: promoter activity interaction Z-score (Lux/OD deviation from empty-vector control); higher = stronger promoter induction by the compound
# Method: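 E. coli BW25113 (wild type or ΔmarA/ΔsoxS/Δrob) carrying pTU175 luxCDABE promoter reporters was grown in LB in 384-well plates at 37°C with each of 94 compounds at 4 two-fold concentrations, in biological duplicates. Luminescence and OD600 were read every 30 min for 12 h and integrated as AUC over 8 h (0-8 h WT, 1-9 h mutants). Lux AUC was divided by OD AUC; the interaction score is the residual of a Huber robust fit of each promoter against the empty-vector control, then Z-transformed per promoter.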
SMILES,"promoter activity interaction Z-score (0.0054 µg/ml, genetic background: wild type)","promoter activity interaction Z-score (0.0054 µg/ml, genetic background: ΔmarA)","promoter activity interaction Z-score (0.0054 µg/ml, genetic background: Δrob)","promoter activity interaction Z-score (0.0054 µg/ml, genetic background: ΔsoxS)","promoter activity interaction Z-score (0.011 µg/ml, genetic background: wild type)","promoter activity interaction Z-score (0.011 µg/ml, genetic background: ΔmarA)","promoter activity interaction Z-score (0.011 µg/ml, genetic background: Δrob)","promoter activity interaction Z-score (0.011 µg/ml, genetic background: ΔsoxS)","promoter activity interaction Z-score (0.022 µg/ml, genetic background: wild type)","promoter activity interaction Z-score (0.022 µg/ml, genetic background: ΔmarA)","promoter activity interaction Z-score (0.022 µg/ml, genetic background: Δrob)","promoter activity interaction Z-score (0.022 µg/ml, genetic background: ΔsoxS)","promoter activity interaction Z-score (0.26 µg/ml, genetic background: wild type)","promoter activity interaction Z-score (0.26 µg/ml, genetic background: ΔmarA)","promoter activity interaction Z-score (0.26 µg/ml, genetic background: Δrob)","promoter activity interaction Z-score (0.26 µg/ml, genetic background: ΔsoxS)","promoter activity interaction Z-score (0.52 µg/ml, genetic background: wild type)","promoter activity interaction Z-score (0.52 µg/ml, genetic background: ΔmarA)","promoter activity interaction Z-score (0.52 µg/ml, genetic background: Δrob)","promoter activity interaction Z-score (0.52 µg/ml, genetic background: ΔsoxS)","promoter activity interaction Z-score (1 µg/ml, genetic background: wild type)","promoter activity interaction Z-score (1 µg/ml, genetic background: ΔmarA)","promoter activity interaction Z-score (1 µg/ml, genetic background: Δrob)","promoter activity interaction Z-score (1 µg/ml, genetic background: ΔsoxS)","promoter activity interaction Z-score (2.1 µg/ml, genetic background: wild type)","promoter activity interaction Z-score (2.1 µg/ml, genetic background: ΔmarA)","promoter activity interaction Z-score (2.1 µg/ml, genetic background: Δrob)","promoter activity interaction Z-score (2.1 µg/ml, genetic background: ΔsoxS)"
C[C@H]1[C@H](NC(=O)/C(=N\OC(C)(C)C(=O)O)c2csc(N)n2)C(=O)N1S(=O)(=O)O [Aztreonam],-0.108 ± 0.36,0.583 ± 0.95,-0.202 ± 0.19,-0.188 ± 0.0033,0.0506 ± 0.094,-0.139 ± 0.26,-0.0608 ± 0.52,-0.218 ± 0.047,0.0487 ± 0.33,0.0272 ± 0.41,-0.0627 ± 0.18,-0.214 ± 0.088,–,–,–,–,–,–,–,–,–,–,–,–,–,–,–,–
CCC[C@@H]1C[C@@H](C(=O)N[C@@H]([C@H]2O[C@H](SC)[C@H](O)[C@@H](O)[C@H]2O)[C@H](C)Cl)N(C)C1 [Clindamycin],–,–,–,–,–,–,–,–,–,–,–,–,0.333 ± 0.029,0.0595 ± 0.25,0.168 ± 0.043,0.145 ± 0.068,-0.369 ± 0.4,0.0444 ± 0.093,0.0402 ± 0.096,0.279 ± 0.051,0.363 ± 0.56,-0.225 ± 0.051,0.279 ± 0.32,0.414 ± 0.023,0.13 ± 0.11,-0.108 ± 0.33,0.449 ± 0.032,0.869 ± 0.17
